According to PubChem BioAssay (NCATS):
Records with an inconclusive call do not appear. The source made the active and inactive calls. The call rests on the fitted dose curve; in most records, active means well fitted curve in the direction sought with a large enough effect; inconclusive means small, poorly fitted or top-dose-only effect, or another doubt; inactive means no such curve, though single readings can be large; an effect the other way counts as inactive or inconclusive.

Columns and labels:
[1] = Quantitative High-Throughput drug screen in 47 multiple myeloma cell lines against the NCATS MIPE library collection: AMO1_DSMZ cell viability assay (AID 1918927; further: nearly all actives have a fitted effect of over 30% in size); details: AMO1 myeloma cells viability, CellTiter-Glo ATP luminescence, 48 h; series mostly up to 45.8 µM
How it was run: (§1)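 We plated 500 myeloma cells per well, pinned in MIPE 4.0 compounds, and incubated for 48 hours at 37C. ATP was then quantified with CellTiter-Glo, with DMSO and media-only wells defining 100% and 0%.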

[2] = Quantitative High-Throughput drug screen in 47 multiple myeloma cell lines against the NCATS MIPE library collection: ARD_JJKsccE7 cell viability assay (AID 1918929); details: ARD myeloma cell line viability, CellTiter-Glo, 48 h; series mostly up to 45.8 µM
How it was run: as §1

[3] = Quantitative High-Throughput drug screen in 47 multiple myeloma cell lines against the NCATS MIPE library collection: Karpas620_DSMZ cell viability assay (AID 1918959); details: Karpas620 myeloma viability, CellTiter-Glo ATP luminescence, 48 h; series mostly up to 45.8 µM; further: nearly all actives have a fitted effect of over 30% in size
How it was run: (§2)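 Myeloma cells (500 per well) were exposed to MIPE 4.0 compounds by pin transfer and incubated 48 hours at 37C, 5% CO2. Viability was read as ATP by CellTiter-Glo luminescence, normalised to DMSO (100%) and media-only (0%) wells.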

[4] = Quantitative High-Throughput drug screen in 47 multiple myeloma cell lines against the NCATS MIPE library collection: KMM1_JCRB cell viability assay (AID 1918960); details: KMM1 myeloma viability, CellTiter-Glo ATP luminescence, 48 h; series mostly up to 45.8 µM; further: nearly all actives have a fitted effect of over 30% in size
How it was run: (§3)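 Cell viability inhibition in this qHTS is measured via ATP content (CellTiter-Glo) after 48 h drug exposure at 37 °C. Wells hold 500 cells; DMSO-treated wells define 100% and medium-only wells 0%.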

[5] = Quantitative High-Throughput drug screen in 47 multiple myeloma cell lines against the NCATS MIPE library collection: KHM11_PLB cell viability assay (AID 1918962); details: KHM11 myeloma cell viability, CellTiter-Glo ATP luminescence, 48 h; series mostly up to 45.8 µM; further: nearly all actives have a fitted effect of over 35% in size
How it was run: as §2

[6] = Quantitative High-Throughput drug screen in 47 multiple myeloma cell lines against the NCATS MIPE library collection: JIM3_ECACC cell viability assay (AID 1918963; further: nearly all actives have a fitted effect of over 35% in size); details: JIM3 myeloma viability, CellTiter-Glo ATP, 48 h; series mostly up to 45.8 µM
How it was run: as §2

[7] = Quantitative High-Throughput drug screen in 47 multiple myeloma cell lines against the NCATS MIPE library collection: JIM1_ECACC cell viability assay (AID 1918964); details: JIM1 myeloma viability, CellTiter-Glo ATP luminescence, 48 h; series mostly up to 45.8 µM
How it was run: as §1

[8] = Quantitative High-Throughput drug screen in 47 multiple myeloma cell lines against the NCATS MIPE library collection: Delta47_JCRB cell viability assay (AID 1918925; further: nearly all actives have a fitted effect of over 45% in size); details: Delta47 myeloma viability, CellTiter-Glo ATP, 48 h; series mostly up to 45.8 µM
How it was run: as §1

[9] = Quantitative High-Throughput drug screen in 47 multiple myeloma cell lines against the NCATS MIPE library collection: Karpas417_ECACC cell viability assay (AID 1918961); details: Karpas417 myeloma viability, CellTiter-Glo ATP luminescence, 48 h; viability (% of DMSO): at 45.8 µM (top of the series)
How it was run: (§4)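 CellTiter-Glo ATP luminescence gave viability after 48 h compound treatment at 37C of 500 multiple myeloma cells per well. Normalisation used DMSO-only wells as 100% and media-only wells as 0% viability; primary qHTS of approved and investigational drugs.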

[10] = Quantitative High-Throughput drug screen in 47 multiple myeloma cell lines against the NCATS MIPE library collection: INA6_PLB cell viability assay (AID 1918965; further: nearly all actives have a fitted effect of over 55% in size); details: INA6 myeloma viability, CellTiter-Glo ATP luminescence, 48 h; series mostly up to 45.8 µM
How it was run: as §4

[11] = Quantitative High-Throughput drug screen in 47 multiple myeloma cell lines against the NCATS MIPE library collection: EJM_DSMZ cell viability assay (AID 1918926; further: nearly all actives have a fitted effect of over 30% in size); details: EJM myeloma cell viability, CellTiter-Glo ATP, 48 h; series mostly up to 45.8 µM
How it was run: as §1

[12] = Quantitative High-Throughput drug screen in 47 multiple myeloma cell lines against the NCATS MIPE library collection: ARP1_JJKsccF8 cell viability assay (AID 1918928; further: nearly all actives have a fitted effect of over 40% in size); details: ARP1 myeloma cells viability, CellTiter-Glo ATP, 48 h; series mostly up to 45.8 µM
How it was run: as §3

[13] = Quantitative High-Throughput drug screen in 47 multiple myeloma cell lines against the NCATS MIPE library collection: FR4_PLB cell viability assay (AID 1918924; further: nearly all actives have a fitted effect of over 35% in size); details: FR4_PLB myeloma cells viability, CellTiter-Glo ATP, 48 h; series mostly up to 45.8 µM
How it was run: as §2

[14] = Quantitative High-Throughput drug screen in 47 multiple myeloma cell lines against the NCATS MIPE library collection: JJN3_DSMZ cell viability assay (AID 1918966; further: nearly all actives have a fitted effect of over 50% in size); details: JJN3 myeloma cells viability, CellTiter-Glo ATP, 48 h; series mostly up to 45.8 µM
How it was run: as §1

Measured: Potency
Potency means the concentration at half of the fitted maximal effect.

NC1=N[C@@]2(c3cc(NC(=O)c4ccc(F)cn4)ccc3F)COC[C@@H]2CS1
active: [1] 2.64 µM | [2] 1.87 µM | [3] 0.418 µM | [4] 3.32 µM | [5] 13.2 µM | [7] 0.935 µM
inactive: [6]

CC[C@H]1OC(=O)[C@H](C)C(=O)[C@H](C)[C@@H](O[C@H]2O[C@H](C)C[C@H](N(C)C)[C@@H]2O)[C@](C)(OC)C[C@@H](C)C(=O)[C@H](C)[C@H]2N(CCCCn3cnc(-c4cccnc4)c3)C(=O)O[C@]12C
inactive: [1] | [2] | [3] | [5] | [6] | [7]
active: [4] 3.72 µM

CC=C(C)C(=O)O[C@H]1C(C)=C[C@]23C(=O)[C@@H](C=C(CO)[C@@H](O)[C@]12O)[C@H]1[C@@H](C[C@H]3C)C1(C)C
active: [8] 5.26 µM | [1] 18.7 µM | [2] 11.8 µM | [9] 0.209 µM | [5] 3.72 µM | [6] 18.7 µM | [10] 0.0066 µM

Nc1ncnc2c1ncn2[C@@H]1O[C@H](CO)C[C@@H]1O
not listed: [5] | [7] | [13] | [14]
inactive: all other assays above

O=C1NC(=O)C(=Cc2ccc(-c3ccc(F)cc3)o2)S1
inactive: [13] | [3] | [5]
active: [4] 5.9 µM

O=C(O)[C@H]1O[C@H](Oc2cc3oc(-c4ccccc4)cc(=O)c3c(O)c2O)[C@H](O)[C@@H](O)[C@H]1O
active: [13] 26.4 µM | [5] 20.9 µM
inactive: [2] | [10]

CNC(=O)c1ccccc1Sc1ccc2c(C=Cc3ccccn3)n[nH]c2c1
active: [8] 3.72 µM | [11] 23.5 µM | [1] 2.64 µM | [3] 0.264 µM | [4] 3.32 µM | [10] 18.7 µM

O=c1c(-c2ccc(O)cc2)coc2cc(OC3O[C@H](CO)[C@H](O)[C@H](O)[C@H]3O)cc(O)c12 (some centres not stated)
inactive: [1] | [7]
active: [8] 3.72 µM | [12] 18.7 µM | [6] 4.69 µM | [10] 10.5 µM

O=C(O)c1c(Cl)c(Cl)c(Cl)c(Cl)c1-c1c2cc(I)c(=O)c(I)c-2oc2c(I)c(O)c(I)cc12
active: [1] 13.2 µM | [2] 8.33 µM | [3] 14.8 µM | [6] 7.43 µM | [7] 2.35 µM | [10] 10.5 µM | [14] 5.9 µM

CC=CCC=CCCC(=O)[C@H]1O[C@@H]1C(N)=O
active: [1] 20.9 µM | [2] 26.4 µM | [3] 16.6 µM | [7] 11.8 µM | [10] 18.7 µM

Nc1nc(F)nc2c1ncn2[C@@H]1O[C@H](COP(=O)(O)O)[C@@H](O)[C@H]1O
active: [13] 1.87 µM | [2] 0.0019 µM
inactive: [4] | [6] | [14]

O=C1Nc2ccc(Cl)cc2C(C#CC2CC2)(C(F)(F)F)O1 (configuration not stated)
active: [10] 20.9 µM

Cc1c[nH]c(C=C2C(=O)Nc3ccccc32)c1CCC(=O)O
inactive: [8] | [3]
active: [4] 18.7 µM

CC(=O)O[C@]1(C(C)=O)CC[C@@H]2[C@@H]3C[C@H](C)C4=CC(=O)CC[C@]4(C)[C@H]3CC[C@@]21C
active: [8] 18.7 µM | [11] 20.9 µM | [12] 26.4 µM | [4] 4.69 µM | [10] 18.7 µM | [14] 20.9 µM
inactive: [3] | [5] | [6] | [7]

CC(=NNC(=S)N1CCC1)c1ccccn1
inactive: [11] | [6]
active: [1] 0.001 µM | [2] 0.001 µM

O=C(O)c1ccc(-c2cc3cccnc3c(-c3ccc4nonc4c3)n2)cc1
active: [11] 18.7 µM | [5] 20.9 µM | [10] 20.9 µM

O=C(O)C=Cc1ccc(O)c(O)c1
inactive: [5] | [6]
active: [11] 13.2 µM | [12] 26.4 µM | [3] 20.9 µM

COc1ccc(-c2oc3c(CC=C(C)C)c(OC4O[C@H](CO)[C@@H](O)[C@H](O)[C@@H]4O)cc(O)c3c(=O)c2OC2O[C@@H](C)[C@H](O)[C@@H](O)[C@@H]2O)cc1 (some centres not stated)
active: [8] 18.7 µM | [1] 8.33 µM | [12] 16.6 µM | [2] 9.35 µM | [3] 11.8 µM | [9] 10.5 µM | [6] 20.9 µM | [10] 33.2 µM

CO[C@H]1C[C@@H]2CC[C@@H](C)[C@@](O)(O2)C(=O)C(=O)N2CCCC[C@@H]2C(=O)O[C@H]([C@H](C)C[C@@H]2CC[C@H](OCCO)[C@H](OC)C2)CC(=O)[C@H](C)C=C(C)[C@@H](O)[C@@H](OC)C(=O)[C@H](C)C[C@H](C)C=CC=CC=C1C
inactive: [5]
active: [14] 6.62 µM

CCC(=O)NC[C@H](Cc1ccc(OCCc2nc(-c3ccccc3)oc2C)cc1)NC(C)=CC(=O)c1ccc(C(F)(F)F)cc1
active: [11] 26.4 µM | [12] 23.5 µM | [2] 1.48 µM
inactive: [8] | [6]

COc1ccc(Cc2nccc3cc(OC)c(OC)cc23)cc1OC
inactive: [13]
active: [7] 16.6 µM | [14] 16.6 µM
